Results filed as inconclusive are left out. A structure can be active in one record and inactive in another. Activity calls are given as the source filed them. How the source made its calls: active means hit-call score of the fitted dose curve at least 0.9, where 1 is the maximum; inconclusive means response in the unintended direction; inactive means score below 0.9.

Sequence of human Peripheral-type Benzodiazepine Receptor (PBR), TSPO (gene 706) (P30536 whole entry, looked up): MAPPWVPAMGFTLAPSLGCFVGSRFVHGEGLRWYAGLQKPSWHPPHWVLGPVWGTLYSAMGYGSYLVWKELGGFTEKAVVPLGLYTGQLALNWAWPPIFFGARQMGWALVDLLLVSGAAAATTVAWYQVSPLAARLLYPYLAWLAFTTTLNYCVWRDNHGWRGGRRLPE
Sequence of rat Gamma-Aminobutyric Acid Type A Receptor, Non-Selective (GABAR-NonSelective), Gabra1 (gene 29705) (P62813 whole entry, looked up): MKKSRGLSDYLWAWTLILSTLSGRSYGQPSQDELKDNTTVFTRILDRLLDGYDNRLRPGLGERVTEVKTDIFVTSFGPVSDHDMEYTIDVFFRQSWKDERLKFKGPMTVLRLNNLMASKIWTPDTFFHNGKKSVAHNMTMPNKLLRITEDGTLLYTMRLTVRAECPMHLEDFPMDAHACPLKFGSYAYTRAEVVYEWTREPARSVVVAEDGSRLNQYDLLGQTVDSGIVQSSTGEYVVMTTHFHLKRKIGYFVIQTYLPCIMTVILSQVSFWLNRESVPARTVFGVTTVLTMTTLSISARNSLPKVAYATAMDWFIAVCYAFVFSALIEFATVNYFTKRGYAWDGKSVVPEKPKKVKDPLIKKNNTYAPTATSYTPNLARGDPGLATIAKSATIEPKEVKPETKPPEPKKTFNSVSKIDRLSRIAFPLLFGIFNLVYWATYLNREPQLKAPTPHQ

The target of the first experiment is Sodium channel protein type 1 subunit alpha (Rattus norvegicus) (UniProt P04774). The experiment in a line: NVS_IC_rNaCh_site2: NovaScreen (NVS) Ion Channel Assay for rat Sodium Channel, Site 2 (NaCh) (AID 2283322).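 Further: hit means loss of radioligand binding signal relative to DMSO so AC50 marks displacement.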 The gist of the method: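 Initial duplicate single-point testing at 25 uM, followed by concentration-response runs for actives. Binding of radioligand to rat forebrain membranes quantified after 1 h via filter-based radiodetection.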
Turning to `CCCCCCCCCC[N+](C)(C)[O-]`, the AC50 was 19.1 µM (active). Same read-out and setting: to `CSc1ccc(Oc2ccc(S(N)(=O)=O)cc2CN(C)C)cc1C` belongs 13.5 µM (active); to `CCc1nc(N)nc(N)c1-c1ccc(Cl)cc1`, 3.65 µM (active).

The target of a further experiment is bovine Gamma-Aminobutyric Acid Type A Receptor BDZ, alpha 5 site (GABARa5), GABRA5 (gene 523515) (UniProt Q08E50). The experiment in a line: NVS_LGIC_bGABARa5: NovaScreen (NVS) Ligand-Gated Ion Channel Assay for bovine Gamma-Aminobutyric Acid Type A Receptor BDZ, alpha 5 site (GABARa5) (AID 2283323). In outline: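 Tested first in duplicate at a single 25 uM, with hits re-run in concentration series to a 50 uM maximum. Bovine hippocampal membranes; specific radioligand displacement measured by filter scintillation counting 1 hr post-dose.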
Sequence of bovine Gamma-Aminobutyric Acid Type A Receptor BDZ, alpha 5 site (GABARa5), GABRA5 (gene 523515) (Q08E50 whole entry, looked up): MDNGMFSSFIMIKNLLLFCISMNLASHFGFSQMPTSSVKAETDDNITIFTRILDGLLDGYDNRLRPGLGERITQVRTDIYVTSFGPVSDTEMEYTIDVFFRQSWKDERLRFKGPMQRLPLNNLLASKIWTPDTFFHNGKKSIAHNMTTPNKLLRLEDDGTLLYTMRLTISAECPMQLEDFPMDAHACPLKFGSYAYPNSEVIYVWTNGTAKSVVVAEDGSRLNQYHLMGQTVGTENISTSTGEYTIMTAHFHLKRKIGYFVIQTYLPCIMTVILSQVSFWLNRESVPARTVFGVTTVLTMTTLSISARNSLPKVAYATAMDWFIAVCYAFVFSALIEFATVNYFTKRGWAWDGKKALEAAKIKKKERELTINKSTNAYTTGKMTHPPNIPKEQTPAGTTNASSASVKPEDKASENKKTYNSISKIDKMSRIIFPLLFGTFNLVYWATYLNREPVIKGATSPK
For `CCC(C)N(C)C(=O)c1cc2ccccc2c(-c2ccccc2Cl)n1` (stereo not drawn), the outcome was inactive. Turning to `CC(C)c1cccc(C(C)C)c1NC(=O)NS(=O)(=O)c1cc(C(C)(C)O)co1`, the result was inactive. The same measure, in the same setting: for `CCCCc1nc2cccnc2n1Cc1ccc(-c2ccccc2-c2nnn[nH]2)cc1` the value was “inactive”. Take `COc1ccc(C(=O)Nc2nc3ccccc3c(NCc3ccccc3)c2C#N)cc1`: the outcome was inactive.

A further experiment deals with rat Glutamate, AMPA Site (AMPA), Gria1 (gene 50592) (UniProt P19490). The experiment is described as follows: NVS_LGIC_rAMPA: NovaScreen (NVS) Ligand-Gated Ion Channel Assay for rat Glutamate, AMPA Site (AMPA) (AID 2283324). As for the experimental part: (§1) NVS_LGIC_rAMPA is a biochemical, single-readout assay that uses extracted gene-proteins from Rat forebrain membranes in a tissue-based cell-free assay. Measurements were taken 1 hour after chemical dosing in a 48-well plate.NVS_LGIC_rAMPA is one of one assay component(s) measured or calculated from the NVS_LGIC_rAMPA assay. It is designed to make measurements of radioligand binding, a form of binding reporter, as detected with scintillation counting signals by Filter-based radiodetection technology.Data from the assay component NVS_LGIC_rAMPA was analyzed into 1 assay endpoint. This assay endpoint, NVS_LGIC_rAMPA, was analyzed in the positive analysis fitting direction relative to DMSO as the negative control and baseline of activity. Using a type of binding reporter, loss-of-signal activity can be used to understand changes in the binding as they relate to the gene Gria1. Furthermore, this assay endpoint can be referred to as a primary readout, because the performed assay has only produced 1 assay endpoint. To generalize the intended target to other relatable targets, this assay endpoint is annotated to the ion channel intended target family, where the subfamily is ligand-gated ion channel.
Sequence of rat Glutamate, AMPA Site (AMPA), Gria1 (gene 50592) (P19490 whole entry, looked up): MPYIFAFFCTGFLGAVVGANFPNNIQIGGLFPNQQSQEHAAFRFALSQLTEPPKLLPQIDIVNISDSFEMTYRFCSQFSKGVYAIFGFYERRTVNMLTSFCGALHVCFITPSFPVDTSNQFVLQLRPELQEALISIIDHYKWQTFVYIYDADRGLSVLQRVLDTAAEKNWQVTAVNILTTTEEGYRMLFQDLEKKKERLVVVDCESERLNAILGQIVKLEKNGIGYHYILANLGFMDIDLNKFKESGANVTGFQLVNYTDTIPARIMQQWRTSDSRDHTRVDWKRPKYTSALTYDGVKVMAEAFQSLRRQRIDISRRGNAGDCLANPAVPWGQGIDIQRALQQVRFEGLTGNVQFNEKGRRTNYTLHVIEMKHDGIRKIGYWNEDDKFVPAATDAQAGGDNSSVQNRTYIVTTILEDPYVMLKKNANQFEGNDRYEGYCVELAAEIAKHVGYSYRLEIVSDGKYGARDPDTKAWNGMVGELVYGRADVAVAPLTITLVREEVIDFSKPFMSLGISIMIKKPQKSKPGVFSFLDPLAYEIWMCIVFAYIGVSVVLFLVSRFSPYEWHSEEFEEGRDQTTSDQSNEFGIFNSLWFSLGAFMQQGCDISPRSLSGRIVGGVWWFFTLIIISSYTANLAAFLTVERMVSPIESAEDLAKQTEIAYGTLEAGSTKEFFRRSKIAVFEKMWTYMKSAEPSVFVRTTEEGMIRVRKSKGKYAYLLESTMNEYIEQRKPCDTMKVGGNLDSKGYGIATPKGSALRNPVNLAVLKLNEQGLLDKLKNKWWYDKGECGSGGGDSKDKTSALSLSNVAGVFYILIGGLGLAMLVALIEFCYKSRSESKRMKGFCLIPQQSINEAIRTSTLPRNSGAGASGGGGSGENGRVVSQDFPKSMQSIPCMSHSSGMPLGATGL
(§2) Binding assays used specific radioligands (tritiated, iodinated) with non-radioactive competitive displacement ligands in agonist or antagonist protocols (as indicated) and various reference compounds and inhibitors to titrate specific binding to receptors and transporters. Most enzyme assays (CYPs, kinases, phosphatases, proteases, HDACs) used recombinant protein and specific substrates (fluorescence mostly, some colorimetric and radioactive) and inhibitors, followed by a biochemical separation of substrate and product. All assays for the biochemical HTS were initially run in duplicate at a single concentration (10 uM for CYP450 assays and 25 uM for all others). Assay-chemical combinations meeting a pre-defined threshold (e.g., 30% inhibition and other criteria defined below) were then run in singleton concentration-response format with maximum concentration of 20 uM for CYPs and 50 uM for all others. Each assay was run with positive and negative controls, and concurrent controls on every plate. The follow-up (secondary) screen tested active chemical-pairs in concentration series, as well as a few additional assays not tested in the primary screen, some selected negative inactives, and several cases re-run in the concentration series for confirmatory purposes.
On to `CCCCC(CC)COP(=O)(OCC(CC)CCCC)OCC(CC)CCCC` (stereo not drawn), for which the result was inactive.

As for `COc1ccc(OC(F)(F)F)cc1CN[C@H]1CCCN[C@H]1c1ccccc1`, the call was inactive.

As to `Cc1cc(SC2=C(O)C[C@@](CCc3ccc(N)cc3)(C(C)C)OC2=O)c(C(C)(C)C)cc1CO`, the compound was called inactive. For the compound `O=Cc1ccccc1C=O`, the AC50 is 13.5 µM (active).

Turning to `CC(C)NCC(O)c1ccc(O)c(O)c1` (stereo not drawn), the outcome was inactive.

For another experiment, the target named is human Serotonin, 5-Hydroxytryptamine Receptor 3 (5HT3), HTR3A (gene 3359) (UniProt P46098). The experiment in a line: NVS_LGIC_h5HT3: NovaScreen (NVS) Ligand-Gated Ion Channel Assay for human Serotonin, 5-Hydroxytryptamine Receptor 3 (5HT3) (AID 2283325). The protocol: as §1, with “NVS_LGIC_h5HT3” for “NVS_LGIC_rAMPA”, “HEK293” for “Rat forebrain membranes”, “a” for “a tissue-based”, “96-well plate.NVS_LGIC_h5HT3” for “48-well plate.NVS_LGIC_rAMPA”, “NVS_LGIC_h5HT3,” for “NVS_LGIC_rAMPA,”, “HTR3A.” for “Gria1.”
Sequence of human Serotonin, 5-Hydroxytryptamine Receptor 3 (5HT3), HTR3A (gene 3359) (P46098 whole entry, looked up): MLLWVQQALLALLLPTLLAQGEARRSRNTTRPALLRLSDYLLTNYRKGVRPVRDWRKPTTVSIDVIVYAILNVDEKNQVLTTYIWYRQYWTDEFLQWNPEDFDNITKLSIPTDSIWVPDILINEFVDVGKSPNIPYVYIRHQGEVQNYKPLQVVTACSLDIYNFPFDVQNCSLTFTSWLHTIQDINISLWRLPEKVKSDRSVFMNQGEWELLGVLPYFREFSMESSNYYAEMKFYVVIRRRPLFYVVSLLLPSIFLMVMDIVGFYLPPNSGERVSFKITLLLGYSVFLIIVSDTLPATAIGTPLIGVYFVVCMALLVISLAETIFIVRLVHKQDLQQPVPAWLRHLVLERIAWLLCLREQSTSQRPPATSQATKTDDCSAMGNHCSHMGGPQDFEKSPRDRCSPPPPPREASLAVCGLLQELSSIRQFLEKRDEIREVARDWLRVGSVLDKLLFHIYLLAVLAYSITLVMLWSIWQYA
as §2
As to `CN(C)CCCN1c2ccccc2Sc2ccc(Cl)cc21`, the half-maximal activity concentration (AC50) was 25 µM (active). The same measure, in the same setting: for `OCC(O)CO` the value was 25 µM (active). Take `Cc1cc(SC2=C(O)C[C@@](CCc3ccc(N)cc3)(C(C)C)OC2=O)c(C(C)(C)C)cc1CO`: the outcome was inactive. Take `Cc1cn([C@H]2C=C[C@@H](CO)O2)c(=O)[nH]c1=O`: the half-maximal activity concentration (AC50) is 8.81 µM (active). For the compound `CCCCCCCCCCCCCCOS(=O)(=O)O`, the AC50 was 25 µM (active).

Consider `CSc1ccc(Oc2ccc(S(N)(=O)=O)cc2CN(C)C)cc1C`, for which the call was inactive. On the same count and under the same terms, for `C/C=C/C=C/C(=O)O` the value was “inactive”.

The next experiment concerns the target rat Gamma-Aminobutyric Acid Type A Receptor, Non-Selective (GABAR-NonSelective), Gabra1 (gene 29705) (UniProt P62813). The experiment is described as follows: NVS_LGIC_rGABAR_NonSelective: NovaScreen (NVS) Ligand-Gated Ion Channel Assay for rat Gamma-Aminobutyric Acid Type A Receptor, Non-Selective (GABAR-NonSelective) (AID 2283326). In outline: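 Compounds were first screened in duplicate at 25 uM, with actives run as singleton concentration series (max 50 uM). Binding of a radioligand to rat whole-brain GABA-A preparation was measured by filtration and scintillation counting after 1 h, DMSO baseline.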
`COc1ccc(OC(F)(F)F)cc1CN[C@H]1CCCN[C@H]1c1ccccc1`: the concentration at half-maximal activity (AC50) was 2 µM (active).

For the compound `CSc1ccc(Oc2ccc(S(N)(=O)=O)cc2CN(C)C)cc1C`, the AC50 was 10.3 µM (active). On the same count and under the same terms, to `CCc1nc(N)nc(N)c1-c1ccc(Cl)cc1` belongs 0.0648 µM (active).

In another experiment the target is rat Thyrotropin Releasing Hormone Receptor (TRH), Trhr (gene 25570) (UniProt Q01717). The experiment is described as follows: NVS_GPCR_rTRH: NovaScreen (NVS) G Protein-Coupled Receptor Assay for rat Thyrotropin Releasing Hormone Receptor (TRH) (AID 2283329).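 Further: hit means lower bound tracer signal versus DMSO baseline.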 The gist of the method: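 Rat forebrain membranes; radioligand displacement at TRH receptor by filter-based scintillation counting, read 4 h after dosing. Duplicate single-point screen at 25 uM, actives rerun in concentration series; loss of signal relative to DMSO.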
Sequence of rat Thyrotropin Releasing Hormone Receptor (TRH), Trhr (gene 25570) (Q01717 whole entry, looked up): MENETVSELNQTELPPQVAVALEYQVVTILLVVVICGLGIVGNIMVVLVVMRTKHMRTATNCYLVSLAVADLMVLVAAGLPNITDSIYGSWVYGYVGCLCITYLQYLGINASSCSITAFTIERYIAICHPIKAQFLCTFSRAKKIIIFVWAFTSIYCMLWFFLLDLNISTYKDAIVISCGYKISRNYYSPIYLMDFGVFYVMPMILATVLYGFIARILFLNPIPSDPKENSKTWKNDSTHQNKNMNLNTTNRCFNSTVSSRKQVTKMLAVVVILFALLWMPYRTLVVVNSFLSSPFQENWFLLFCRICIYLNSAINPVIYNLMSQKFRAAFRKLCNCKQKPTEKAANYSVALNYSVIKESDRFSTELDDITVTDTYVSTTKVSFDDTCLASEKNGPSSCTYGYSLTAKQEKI
With `CS(=O)(=O)c1ccc([C@@H](C[C@H]2CCC(=O)C2)C(=O)Nc2cnccn2)cc1Cl`, the compound was called inactive. The same measure, in the same setting: to `CC(=O)[C@@]1(O)CC[C@H]2[C@@H]3CCC4=CC(=O)CC[C@]4(C)[C@H]3CC[C@@]21C` belongs “inactive”; to `O=C1CCCCC1`, “inactive”; to `CCCCc1nc2cccnc2n1Cc1ccc(-c2ccccc2-c2nnn[nH]2)cc1`, “inactive”. On the same count and under the same terms, for `C#CC(O)C(CC)CCCC` (stereo not drawn) the value was “inactive”; for `O=[Si]=O`, “inactive”. In the case of `O=C(O)CN(CC(=O)O)CC(=O)O`, the concentration at half-maximal activity (AC50) was 5.7 µM (active). Turning to `Cc1cc(Cc2ccc(N)c(C)c2)ccc1N`, the call was inactive.

Another experiment concerns the target human Peripheral-type Benzodiazepine Receptor (PBR), TSPO (gene 706) (UniProt P30536). The experiment is described as follows: NVS_MP_hPBR: NovaScreen (NVS) Membrane Protein Assay for human Peripheral-type Benzodiazepine Receptor (PBR) (AID 2283331).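 Further: hits reduce radioligand binding relative to DMSO baseline.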 The gist of the method:
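Cell-free binding to human colonic membrane preparations measured by filter-based scintillation counting after 1 h. Compounds first run at 25 uM in duplicate, then concentration series for actives; signal loss against DMSO baseline.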
`CC(COCC(C)OC(=O)c1ccccc1)OC(=O)c1ccccc1` (stereo not drawn): the outcome was inactive. As for `O=C(N[C@@H](c1ccccc1)[C@@H]1CCCCN1)c1cccc(C(F)(F)F)c1Cl`, the AC50 was 17.9 µM (active). `CCCCCCC(CCCCCCCCCCC(=O)OCC(COC(C)=O)OC(C)=O)OC(C)=O` (stereo not drawn): the compound was classed as inactive. On the same count and under the same terms, to `Oc1ccc(O)cc1` belongs “inactive”. Take `CCN(CC)CCOc1ccc(C(=C(Cl)c2ccccc2)c2ccccc2)cc1`: the concentration at half-maximal activity (AC50) is 0.672 µM (active) and the compound was classed as inactive.

Turning to `CC(C)(O)c1ccc(CNC(=O)c2cccnc2Oc2ccc(F)cc2)cc1`, the AC50 was 8.65 µM (active). Regarding `Cc1cc(Cc2ccc(N)c(C)c2)ccc1N`, the compound was classed as inactive.
